Experimental data from PubChem BioAssay.

Legend:
[1] = test system: Human papillomavirus type 1a protein E7 (residues 44-93); assay: HPV1a E7 fragment binders on microarrays, primary screen, biochemical, small-molecule microarray, residues 44-93, 635 nm fluorescence (AID 1108); details: small-molecule microarray binding, fluorescence 635 nm; higher = more signal;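 note: E7 fragment applied at 1 µg/mL in TBST for 1 h at 4 C; score combines spot fluorescence with its signal to noise ratio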
[2] = modulators of HCV replicon luciferase signal, primary screen, HCV replication inhibitor project, Huh7 cells, luciferase reporter (AID 1109); details: 48 h, higher = more signal;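 note: huh7 hepatoma cells harbouring a luciferase neomycin HCV replicon reporter; luciferase luminescence as measure of HCV replicon replication; test concentration not given here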
[3] = target: Left-right determination factor 2 (Homo sapiens) (UniProt O00292); assay: LEFTY2 binders on small-molecule microarrays, primary screen, biochemical, small-molecule microarray, 635 nm fluorescence scan (AID 1110); details: LEFTY2 binding, higher = more signal
Sequence of Left-right determination factor 2 (Homo sapiens) (O00292 whole entry, looked up): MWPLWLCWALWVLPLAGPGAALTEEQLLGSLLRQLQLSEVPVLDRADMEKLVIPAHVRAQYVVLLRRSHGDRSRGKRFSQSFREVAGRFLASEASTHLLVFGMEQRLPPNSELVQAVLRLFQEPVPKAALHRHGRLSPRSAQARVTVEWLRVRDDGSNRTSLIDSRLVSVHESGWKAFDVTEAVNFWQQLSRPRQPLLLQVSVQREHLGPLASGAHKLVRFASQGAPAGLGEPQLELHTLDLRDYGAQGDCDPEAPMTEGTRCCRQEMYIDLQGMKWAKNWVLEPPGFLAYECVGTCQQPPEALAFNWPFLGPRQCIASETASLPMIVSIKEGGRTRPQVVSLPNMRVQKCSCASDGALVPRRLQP

[4] = target: Calmodulin-1 (Homo sapiens) (UniProt P0DP23); assay: CALM1 binders on microarrays, EGTA buffer, profiling panel, biochemical, small-molecule microarray, Cy5-labelled CALM1 (AID 1111); details: Cy5-CALM1 binding fluorescence, higher = more signal;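 note: labelled calmodulin applied in Tris saline Tween buffer holding calcium plus EGTA and DTT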
[5] = target: Calmodulin-1 (Homo sapiens) (UniProt P0DP23); assay: calcium-bound CALM1 binders on microarrays, profiling panel, artefact control for SMM control-protein annotation, biochemical, small-molecule microarray, Cy5-labelled CALM1, plus calcium (AID 1112); details: Cy5-CALM1 binding fluorescence, higher = more signal;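 note: score merges spot fluorescence with signal to noise from triplicate slides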
[6] = small-molecule microarray binders of probe aWnt5a, primary screen, biochemical, biotinylated probe, 635/667 nm fluorescence (AID 1113); details: higher = more signal;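 note: score merges 667 nm fluorescence intensity with signal-to-noise per printed feature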
[7] = small-molecule microarray binders of probe aShh, primary screen, biochemical, biotinylated probe, 635/667 nm fluorescence (AID 1114); details: higher = more signal;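 note: probe is biotin-labelled aShh protein from a stem cell growth factor screen; measures binding of labelled protein to compounds printed on the slide; score merges feature fluorescence at 667 nm with signal-to-noise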
[8] = small-molecule microarray binders of probe aNog, primary screen, biochemical, biotinylated probe, 635/667 nm fluorescence (AID 1115); details: higher = more signal;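 note: probe is biotinylated aNog protein used at 0.15 µg/mL for 1 h at 4 C; z-score combines 667 nm fluorescence of each spot with its signal to noise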
[9] = target: Torsin-1A-interacting protein 1 (Homo sapiens) (UniProt Q5JTV8); assay: LAP1 binders from COS7 cell lysate, primary screen, small-molecule microarray, 635/667 nm fluorescence (AID 1116); details: COS7-hLAP1 lysate binding, 635 nm fluorescence, higher = more signal
Sequence of Torsin-1A-interacting protein 1 (Homo sapiens) (Q5JTV8 whole entry, looked up): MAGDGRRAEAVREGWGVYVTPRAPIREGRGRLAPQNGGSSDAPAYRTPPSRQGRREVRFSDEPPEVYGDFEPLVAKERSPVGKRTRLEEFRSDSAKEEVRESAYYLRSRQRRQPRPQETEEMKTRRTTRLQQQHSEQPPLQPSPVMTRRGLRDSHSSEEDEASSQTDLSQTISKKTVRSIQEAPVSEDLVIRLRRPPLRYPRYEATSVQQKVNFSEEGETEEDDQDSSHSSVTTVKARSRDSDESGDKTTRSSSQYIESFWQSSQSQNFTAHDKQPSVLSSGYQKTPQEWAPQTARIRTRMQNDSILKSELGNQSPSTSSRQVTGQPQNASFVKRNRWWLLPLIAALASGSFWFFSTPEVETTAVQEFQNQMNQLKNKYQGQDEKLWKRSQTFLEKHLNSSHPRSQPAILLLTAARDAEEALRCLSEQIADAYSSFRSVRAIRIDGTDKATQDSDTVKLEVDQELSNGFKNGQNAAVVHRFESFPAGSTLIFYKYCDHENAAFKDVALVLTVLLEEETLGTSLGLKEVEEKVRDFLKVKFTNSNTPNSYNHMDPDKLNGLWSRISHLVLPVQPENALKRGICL

[10] = target: Alpha-bungarotoxin (Bungarus multicinctus) (UniProt P60615); assay: alpha-bungarotoxin binders on microarray, profiling panel, artefact control for SMM control protein annotation, biochemical, small-molecule microarray, Alexa647 label, 635/667 nm fluorescence (AID 1117); details: alpha-BTX-A647 binding fluorescence, higher = more signal
Sequence of Alpha-bungarotoxin (Bungarus multicinctus) (P60615 whole entry, looked up): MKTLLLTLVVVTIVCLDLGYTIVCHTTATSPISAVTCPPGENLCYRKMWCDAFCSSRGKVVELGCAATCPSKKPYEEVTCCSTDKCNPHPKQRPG

SMILES	composite z-score [1]	z-score [2]	composite z-score [3]	composite z-score [4]	composite z-score [5]	composite z-score [6]	composite z-score [7]	composite z-score [8]	composite z-score [9]	composite z-score [10]
CC(C)=CCCC(C)=CCON=C1[C@H]2CCn3c(=O)n(-c4ccccc4)c(=O)n3[C@H]2[C@H](O)[C@@H]2O[C@H]12	1.35	-3.17	0.802	-0.198	-0.807	-0.154	-0.102	-0.061	0.458	0.514
CO[C@@H]1COC(=O)[C@H](COCc2ccccc2)NC(=O)CC=C[C@@H](C)[C@H](OC)COC(=O)[C@@H](C)NC(=O)CC=C[C@H]1C	-0.747	-0.536	0.583	-1.78	-2.61	-0.18	0.0062	-0.643	0.343	-1.31
COC(=O)[C@H](C)NC(=O)CCC1CC(OC(=O)NCc2ccc3c(c2)OCO3)CC2(CCCC(COC(=O)NCCCN3CCCC3=O)O2)O1 (stereo not given in full)	1.32	-1.87	0.849	0.924	-0.151	-0.0644	-0.186	0.0215	0.286	0.88
CON=C[C@@H](OC)[C@H](C)C=CCC(=O)OC	-1.72	-0.337	0.262	-0.491	-0.476	-0.0573	0.0952	-0.296	0.447	-0.023
CC[C@@H](c1ccccc1)n1c(=O)n2n(c1=O)[C@H]1[C@H](O)[C@@H]3O[C@@H]3C(=NOCc3ccccc3)[C@H]1CC2	0.502	-4.13	0.244	0.207	-0.258	-0.107	-0.0146	-0.0606	-0.0058	0.919
C=C(C)C(=O)OC[C@H]1CN2[C@@H](CC[C@@H](C)[C@@H]2c2ccc(Br)cc2)C(=O)O1	0.33	1.25	0.373	-0.562	-0.395	-0.178	-0.0553	-0.353	-0.273	0.534
CO[C@H]1COC(=O)CCC[C@H](C)[C@H](OC)COC(=O)CC=C[C@@H]1C	-1.46	-1.34	0.804	-0.294	-1.2	-0.156	-0.138	-0.258	0.307	-0.0936
C#CCCCON=C1C[C@@H](O)[C@@H](O)[C@@H]2[C@@H]3C(=O)N(C4CCCCC4)C(=O)[C@@H]3CC[C@@H]12	0.428	-0.0098	0.321	-0.346	-0.342	-0.0685	-0.212	-0.494	0.366	0.281
COC(=O)[C@H](C)NC(=O)CCC1CC(OC(=O)NCc2ccc3c(c2)OCO3)CC2(CCCC(COC(=O)NCCc3ccc(Cl)cc3)O2)O1 (stereo not given in full)	0.536	-0.562	1.13	-0.209	-0.97	-0.0367	0.0893	-0.111	0.288	0.202
COC(=O)CC=C[C@@H](C)[C@@H](C=NOC(C)CN1CCCCc2nc(C)c(C)cc21)NS(=O)(=O)c1ccc(C)cc1 (stereo not given in full)	0.241	0.0814	0.614	-0.344	-1.27	-0.158	0.0144	0.0567	0.0017	0.363
COc1ccc(COC(=O)NN=C2C[C@@H](O)[C@@H](O)[C@@H]3[C@@H]4C(=O)N(c5cccc(Oc6ccccc6)c5)C(=O)[C@@H]4CC[C@H]23)cc1	-0.0321	-1.46	-0.35	0.0317	0.176	-0.215	-0.2	-0.336	0.215	0.971
C[C@@H]1C=CCC(=O)OC[C@H](C)C(=O)N[C@@H](Cc2ccccc2)C(=O)OC1	-0.118	0.962	0.786	-0.273	-0.62	-0.118	-0.414	-0.17	-0.232	-0.0092
CC(=O)OC[C@H]1O[C@@H](ON=C(C)CCN2CCCCc3nc(C)c(C)cc32)[C@H](OC(C)=O)[C@@H](OC(C)=O)[C@@H]1OC(C)=O	1.16	-0.997	0.962	-0.336	-0.767	-0.0337	0.0121	-0.0129	0.479	-0.546
CC(C)C(=O)N[C@H]1CCCN1C(=O)C=Cc1ccccc1	0.531	-0.206	0.681	-0.266	-0.306	0.0495	0.3	0.254	0.289	0.0359
O=C1[C@H]2CCn3c(=O)n(-c4ccccc4)c(=O)n3[C@H]2[C@H](O)[C@@H]2O[C@H]12	-0.453	-0.687	0.33	-0.14	-0.391	-0.247	-0.124	-0.0428	0.085	0.658
CC(=O)OC[C@H]1O[C@H](CC=NO[C@@H](C)c2cn([C@H](CO)Cc3ccccc3)nn2)C=C[C@@H]1OC(C)=O	0.949	-1.02	0.656	-0.16	-0.174	-0.176	0.194	0.158	1.03	1.56
CO[C@H]1COC(=O)CC=C[C@H](C)[C@H](OC)COC(=O)[C@@H](C)NC(=O)CC=C[C@@H]1C	-2.87	-2.14	0.953	-0.735	-1.49	-0.101	-0.0681	-0.21	0.229	-0.32
CC(C)[C@@H](OCc1ccccc1)[C@H](C)C=NO[C@H](C)c1cn([C@@H]2COC[C@H]2O)nn1	1.27	-1.16	0.542	-0.219	-0.407	-0.0832	-0.206	-0.198	0.296	0.586
